From PubChem BioAssay (NCI)
Compounds without any hit were thinned out: in the full panel of roughly 83,000, 20% have a hit.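 The test compound was applied at a single concentration to cells in 96-well plates for 48 hours, and percent growth was recorded.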 Active and inactive are the calls of the source.

Each compound was assayed on MOLT-4 leukemia (assay: NCI-60 one-dose screen, 48 h (100 = growth as untreated, 0 = no growth, -100 = all killed)). Settings: 10 µM unless noted.
Protocol: Growth inhibition of the MOLT-4 human tumor cell line is measured as a screen for anti-cancer activity. Cells are grown in 96 well plates and exposed to the test compound for 48 hours. Compounds are tested at a single concentration, which is 10^-5 M for most compounds. The reported endpoint is percent growth (GI% or GIPRCNT), where numbers from 0 - 100% represent growth inhibition, and numbers from -100% - 0 represent cell death. For example, a value of 40 represents 60% growth inhibition. A value of 0 means no net growth occurred over the course of the experiment. A value of -40 indicates 40% of cells at the beginning of the experiment died by the end of the experiment. A value of -100 means all cells are dead at the end of the experiment.
NCI-60 Human Tumor Cell Lines Screen was performed using the standard one-dose NCI protocol, which is described in more detail at https://dtp.cancer.gov/discovery_development/nci-60/default.htm.
Compounds with GIPRCNT values below 10 were considered active. Activity score was based on GIPRCNT using the following formula: […]
Score is 0 for GIPRCNT values of 100 or above, 50 for GIPRCNT values of 0, and 100 for GIPRCNT values of -100.

How did the growth turn out when `C=C(C)[C@@H]1CC[C@]2(CO)CC[C@]3(C)[C@H](CC[C@@H]4[C@@](C)(CCCN)[C@H](C(=C)C)CC[C@]43C)[C@@H]12` was run?
Its growth is -32.4% (active).

For `C=C1C(=O)O[C@H]2[C@H]1CC/C(CNC(=O)Cc1c[nH]c3ccccc13)=C\CC[C@@]1(C)O[C@@H]21`, which growth is on record?
Its growth is -4.65% (active).

How did the growth turn out when `COCCn1cc(-c2nc(-c3c[nH]c4ncccc34)cs2)c2ccccc21` was run?
The growth was 48.7% (inactive).

How did the growth turn out when `COc1ccc(-c2cc(C(=O)N3N=C(c4ccc(N)cc4)CC3c3ccc(Cl)cc3)c3ccccc3n2)cc1` (stereo not given) was run?
The growth was 20.5% (inactive).

For `CN(C)Cc1cc(C(C)(C)C)cc(Br)c1O`, which growth is on record?
The growth was 110% (inactive).

Which growth does the source give for `COc1ccc(/C=C/C(c2cc(OC)c(OC)c(OC)c2)n2cncn2)cc1O` (stereo not given) here?
Its growth is 21.8% (inactive).

For `O=C(Nc1cccnc1Nc1ccccc1)c1cn(Cc2cccc(Oc3ccccc3)c2)nn1`, which growth is on record?
Its growth is 31.1% (inactive).

How did the growth turn out when `COc1ccc2[nH]cc(-c3nonc3-c3c[nH]c4ccc(Br)cc34)c2c1` was run?
Its growth is 28.3% (inactive).

How did the growth turn out when `COc1ccc(/C=C2\CN(C(=O)C(Cl)Cl)C/C(=C\c3ccc(OC)c(OC)c3)C2=O)cc1OC` was run?
The growth was 5.43% (active).

`Cc1cc(C)c2c(c1)N(C)c1ncnc(-n3c(C)nc4cc(C)ccc43)c1CC2C` (stereo not given) was tested. Which growth did it give?
Its growth is 27.8% (inactive).

`O=[N+]([O-])c1ccccc1Nc1ccc2ccccc2c1` was tested. Which growth did it give?
Its growth is 76.8% (inactive).

For `O=c1cc(CP(=O)(O)O)c2cc(O)c(-c3ccccc3)cc2o1`, which growth is on record?
The growth was 99.2% (inactive).

Which growth does the source give for `CCN(CC)CCn1c2ccc(OC)cc2c2sc3cc(O)ccc3c(=O)c21` here?
Its growth is 8.27% (active).

`COc1cc([C@@H](CCO)C[C@H](C)c2ccc3ccccc3c2)cc(OC)c1OC` was tested. Which growth did it give?
Its growth is 25.7% (inactive).

For `CC1=C(Cl)C(=O)c2cc(C)ccc2C1=O`, which growth is on record?
Its growth is 98.1% (inactive).

Which growth does the source give for `CN(C)c1ccc(/C=C2\C=C(c3nc4ccccc4s3)OC2=O)cc1` here?
Its growth is 94.8% (inactive).

With `O=C1/C(=C/c2ccccn2)SC(=S)N1N1CCOCC1` as the compound, how does the growth read?
Its growth is 101% (inactive).

For `O=S(=O)(NCCNc1nccc(-c2c(-c3ccc(F)c(O)c3)nc3sccn23)n1)c1ccc(Cl)cc1`, which growth is on record?
Its growth is 1.03% (active).

How did the growth turn out when `O=C1Nc2ccccc2/C1=N/N1C(=O)CN(CCCl)C1=O` was run?
The growth was 99.9% (inactive).

For `COc1ccc(C(O)c2cc3c(N)c(C(=O)Nc4cccc5ccccc45)sc3nc2C)cc1` (stereo not given), which growth is on record?
Its growth is 10.9% (inactive).

With `CC(C)Cc1nc(Nc2ccccc2)[nH]c(=O)c1C#N` as the compound, how does the growth read?
Its growth is 61.6% (inactive).

Which growth does the source give for `Cc1ccc(S(=O)(=O)OCC#CCOS(=O)(=O)c2ccc(C)cc2)cc1` here?
Its growth is 46.3% (inactive).

For `O=C(c1c[nH]c2ccccc12)c1n[nH]c(=S)n1-c1ccc([N+](=O)[O-])cc1`, which growth is on record?
Its growth is 86% (inactive).

How did the growth turn out when `COc1cc2c(c(OC)c1OC)C(=O)CC(c1cccc(C(=O)Nc3ccccc3Br)c1)O2` (stereo not given) was run?
The growth was 68.6% (inactive).

How did the growth turn out when `CC(C)NS(=O)(=O)/N=C1\NC(=O)NC1=C(Cl)Cl` was run?
Its growth is 87% (inactive).

`O=C(Cc1ccc(/C=C/C(=O)c2ncc[nH]2)cc1)Nc1cc(F)c(F)c(F)c1` was tested. Which growth did it give?
The growth was 26.7% (inactive).

With `CCNC(=O)N1CCc2c(Br)c3c(c(OC)c2C1Cc1ccc(OC)cc1)OCO3` (stereo not given) as the compound, how does the growth read?
The growth was 23.6% (inactive).

`COc1cc(-c2nccc3[nH]c(-c4cccc5[nH]ccc45)nc23)cc(OC)c1OC` was tested. Which growth did it give?
The growth was 19.9% (inactive).

How did the growth turn out when `N#Cc1c(-c2ccc(Br)cc2)nc2c(N=Nc3ccc(S(N)(=O)=O)cc3)c(N)nn2c1N` was run?
The growth was 1.59% (active).

For `CC(C)(Sc1cc(C(C)(C)C)c(O)c(C(C)(C)C)c1)Sc1cc(C(C)(C)C)c(OC(=O)CCC(=O)O)c(C(C)(C)C)c1`, which growth is on record?
Its growth is 73.3% (inactive).

Which growth does the source give for `COc1ccc(-c2cc(C(=O)N3N=C(c4ccc(N)cc4)CC3c3ccc(Cl)cc3)c3cc(OC)ccc3n2)cc1` (stereo not given) here?
Its growth is 32.5% (inactive).

With `O=C(/C=C/C12c3ccccc3C(c3ccccc31)C1C(=O)NC(=O)C12)c1ccco1` (stereo not given) as the compound, how does the growth read?
The growth was 6.25% (active).

`CN1CCOCCN(C)Cc2ccc3ccc(cc3c2)CN(C)CCOCCN(C)Cc2ccc3ccc(cc3c2)C1` was tested. Which growth did it give?
The growth was 74% (inactive).

Which growth does the source give for `Cc1c2cnccc2c(C)c2c1c1cc(CO)ccc1n2C` here?
Its growth is -10.8% (active).

How did the growth turn out when `Cc1c(C(C)(C)O)cn2ncnc(Oc3ccc(NC(=O)Nc4ccc(Cl)c(C(F)(F)F)c4)c(F)c3)c12` was run?
The growth was 32.2% (inactive).

For `O=C(CCCCCCCC(=O)N1CCCCC1)N1CCCCC1`, which growth is on record?
The growth was 126% (inactive).

With `C=C1C(=O)O[C@H]2[C@H]1CC/C(COC(=O)NCc1ccc(Cn3c(=O)sn(-c4ccc(I)cc4)c3=O)cc1)=C\CC[C@@]1(C)O[C@@H]21` as the compound, how does the growth read?
Its growth is 5.6% (active).

Which growth does the source give for `c1cc(OCCN2CCCC2)ccc1CNc1ccc2nc(CCC3CCCCC3)[nH]c2c1` here?
Its growth is 9.92% (active).

With `COc1cccc(CNc2c3ccccc3nc3ccccc23)c1OC` as the compound, how does the growth read?
Its growth is 17.9% (inactive).

For `COc1ccc(C2C3=C(COC3=O)N(CCO)c3cc4c(cc32)OCO4)cc1OC` (stereo not given), which growth is on record?
The growth was 88.5% (inactive).
